Holding throughout (assay): log2 fold change, soluble protein after heating vs DMSO (PISA); higher = thermal stabilisation; K562 cells, 10 uM, 30 min; active = over 0.2 and 3.5 SD of the protein, either way, in both replicates (recomputed)
Compound in experiment [1]: CC1=C(C=C(C=C1)NC(=O)C2=CC(=CC=C2)C(C)(C)C#N)NC3=CC4=C(C=C3)N=CN(C4=O)C
The method in brief: (§1)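 K562 cells at 2×10^6 cells/mL were treated with 10 μM compound for 30 min. Aliquots were heated for 3 min across 48°C-58°C, pooled, and extracted in PBS with 0.5% NP-40 at 4°C; soluble protein was the supernatant after 21,000xg for 90 min. Soluble protein was quantified by TMTpro 16plex LC-MS/MS with channel sums equalised, and reported as log2 fold change in thermal stability against DMSO controls, with values from duplicates.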

Compound in experiment [2]: CC1=C(C=C(C=C1)NC(=O)C2=CC(=CC=C2)N(C)C)NC(=O)C3=CC=C(C=C3)O
The method in brief:
as §1

Compound in experiment [3]: CC1=CC=C(C=C1)SC2=C3C=C(SC3=CN=C2)C(=O)N
The method in brief:
as §1

Compound in experiment [4]: CC1=NC(=CC=C1)C2=C(N=C(N2)C(C)(C)C)C3=CC4=NC=CN=C4C=C3
The method in brief:
as §1

Compound in the next experiment: CCCCN(Cc1ccc(C(=O)NO)cc1)C(=O)Nc1ccccc1 [Nexturastat A]
The method in brief: as §1

Compound in a further experiment: CCCS(=O)(=O)Nc1ccc(F)c(C(=O)c2c[nH]c3ncc(-c4ccc(Cl)cc4)cc23)c1F [vemurafenib]
The method in brief:
as §1

Compound in experiment [5]: CCCS(=O)(=O)Nc1ccc(F)c(C(=O)c2c[nH]c3ncc(Cl)cc23)c1F
The method in brief:
as §1

Compound in experiment [6]: CCCc1cc(C)[nH]c(=O)c1CNC(=O)c1cc(-c2ccnc(N3CCN(C)CC3)c2)cc2c1cnn2C(C)C
The method in brief:
as §1

Compound in the next experiment: CCN(CC)Cc1ccc2cc(COC(=O)Nc3ccc(C(=O)NO)cc3)ccc2c1 [givinostat]
The method in brief:
as §1

Compound in the next experiment: CCN(CCCOc1ccc2c(Nc3cc(CC(=O)Nc4cccc(F)c4)[nH]n3)ncnc2c1)CCOP(=O)(O)O [barasertib]
In short, it runs like this:
as §1

Compound in experiment [7]: CC[C@@H]1C(=O)N(C)c2cnc(Nc3ccc(C(=O)NC4CCN(C)CC4)cc3OC)nc2N1C1CCCC1
In short, it runs like this: as §1

Compound in the next experiment: CC[C@@H]1C(=O)N(C)c2cnc(Nc3ccc(C(=O)N[C@H]4CC[C@H](N5CCN(CC6CC6)CC5)CC4)cc3OC)nc2N1C(C)C [volasertib]
In short, it runs like this:
as §1

Compound in experiment [8]: CC[C@H](C)N1C=C(C2=C(C=C(C=C21)C3=CN=C(C=C3)N4CCNCC4)C(=O)NCC5=C(C=C(NC5=O)C)C)C
In short, it runs like this: as §1

Compound in another experiment: CC[C@H](C)[C@@H](C(=O)N[C@@H]([C@@H](C)O)C(=O)N[C@@H](CC(C)C)C(=O)[C@]1(CO1)C)NC(=O)[C@H]([C@@H](C)CC)N(C)C(=O)C [epoxomicin]
The method in brief: as §1

Compound in experiment [9]: CCn1c(C(=O)N(C2CC2)C2CC2)cc2c3c(ncn3C)c(Nc3cc(C)n(C)n3)nc21
The method in brief:
as §1

Compound in experiment [10]: CCn1cc(-c2ccnc3[nH]c(-c4cccc(CN(C)C)c4)cc23)c(-c2ccc(NC(=O)N(C)C)cc2)n1
In short, it runs like this:
as §1

Compound in experiment [11]: CN(C)CC(=O)Nc1ccc2[nH]c(=O)c3ccccc3c2c1
In short, it runs like this: as §1

Compound in another experiment: CN(CCOC1=CC=C(C=C1)C[C@H]2C(=O)NC(=O)S2)C3=CC=CC=N3 (racemic) [rosiglitazone]
In short, it runs like this: as §1

Compound in experiment [12]: CN1C2=C(C3=C1C(=O)N(N=C3)CC4=CC(=CC=C4)N)SC(=C2)S(=O)C
In short, it runs like this:
as §1

Compound in experiment [13]: CN1CCC(CNc2ccc3ncc(-c4cccc(OC(F)(F)F)c4)n3n2)CC1
The method in brief:
as §1

Targets with a hit are over-represented here; the source holds about 7,900 in all. About 0.6% of all pairs of compound and target were hits. Unmarked numbers belong to inactive results.

The values that follow come from the supplement of paper PMC10849652.

Chain of UniProt Q13546 (Q13546 whole entry, looked up): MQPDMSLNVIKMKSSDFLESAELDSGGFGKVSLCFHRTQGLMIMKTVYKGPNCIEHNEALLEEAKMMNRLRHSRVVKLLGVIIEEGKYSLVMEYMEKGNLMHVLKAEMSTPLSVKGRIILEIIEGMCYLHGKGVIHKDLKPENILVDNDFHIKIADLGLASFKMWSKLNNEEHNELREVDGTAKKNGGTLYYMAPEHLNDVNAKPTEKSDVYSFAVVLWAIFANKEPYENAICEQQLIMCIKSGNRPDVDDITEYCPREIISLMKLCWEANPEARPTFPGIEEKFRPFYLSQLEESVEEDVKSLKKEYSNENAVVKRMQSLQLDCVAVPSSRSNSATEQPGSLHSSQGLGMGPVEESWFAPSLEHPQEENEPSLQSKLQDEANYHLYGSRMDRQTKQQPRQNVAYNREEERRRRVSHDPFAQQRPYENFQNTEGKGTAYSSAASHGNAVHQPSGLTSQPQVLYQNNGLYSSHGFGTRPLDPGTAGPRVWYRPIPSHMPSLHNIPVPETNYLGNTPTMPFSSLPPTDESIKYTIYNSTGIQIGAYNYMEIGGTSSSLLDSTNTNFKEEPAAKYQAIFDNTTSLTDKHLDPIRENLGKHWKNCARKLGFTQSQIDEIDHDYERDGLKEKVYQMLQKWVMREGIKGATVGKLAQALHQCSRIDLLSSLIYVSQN
Chain of UniProt Q5JTH9 (Q5JTH9 whole entry, looked up): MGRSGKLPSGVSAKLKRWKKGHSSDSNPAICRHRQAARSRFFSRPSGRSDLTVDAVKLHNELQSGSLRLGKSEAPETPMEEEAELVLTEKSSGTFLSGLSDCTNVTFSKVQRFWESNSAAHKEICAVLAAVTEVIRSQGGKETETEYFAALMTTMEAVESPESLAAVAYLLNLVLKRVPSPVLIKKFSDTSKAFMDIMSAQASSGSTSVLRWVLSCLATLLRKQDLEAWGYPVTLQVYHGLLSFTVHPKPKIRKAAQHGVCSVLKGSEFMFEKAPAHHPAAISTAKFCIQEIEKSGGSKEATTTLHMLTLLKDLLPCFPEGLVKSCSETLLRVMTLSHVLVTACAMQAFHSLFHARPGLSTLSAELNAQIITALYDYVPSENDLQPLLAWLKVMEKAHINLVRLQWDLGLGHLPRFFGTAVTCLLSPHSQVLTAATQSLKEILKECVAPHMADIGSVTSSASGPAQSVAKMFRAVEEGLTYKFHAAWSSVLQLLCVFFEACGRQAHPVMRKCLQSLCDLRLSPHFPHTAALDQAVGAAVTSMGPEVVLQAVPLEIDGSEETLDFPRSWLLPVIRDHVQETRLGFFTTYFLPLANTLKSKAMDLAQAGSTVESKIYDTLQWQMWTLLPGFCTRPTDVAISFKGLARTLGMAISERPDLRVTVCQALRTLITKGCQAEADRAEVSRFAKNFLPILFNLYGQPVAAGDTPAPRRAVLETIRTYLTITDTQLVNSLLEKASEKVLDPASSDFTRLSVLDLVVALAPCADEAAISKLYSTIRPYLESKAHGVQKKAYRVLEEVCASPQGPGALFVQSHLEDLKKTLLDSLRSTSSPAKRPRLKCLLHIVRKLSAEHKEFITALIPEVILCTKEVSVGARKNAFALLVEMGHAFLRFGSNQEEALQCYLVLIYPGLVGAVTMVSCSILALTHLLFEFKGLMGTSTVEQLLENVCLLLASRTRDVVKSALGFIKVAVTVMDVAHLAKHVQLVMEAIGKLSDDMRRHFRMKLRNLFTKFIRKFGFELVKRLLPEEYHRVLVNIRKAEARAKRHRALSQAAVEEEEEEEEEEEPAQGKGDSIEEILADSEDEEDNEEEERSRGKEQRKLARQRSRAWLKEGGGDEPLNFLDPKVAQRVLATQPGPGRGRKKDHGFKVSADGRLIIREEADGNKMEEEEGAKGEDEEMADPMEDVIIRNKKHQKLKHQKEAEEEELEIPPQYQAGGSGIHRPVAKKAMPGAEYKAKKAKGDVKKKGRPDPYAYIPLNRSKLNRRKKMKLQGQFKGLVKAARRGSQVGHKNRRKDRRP
Chain of UniProt Q96T23 (Q96T23 whole entry, looked up): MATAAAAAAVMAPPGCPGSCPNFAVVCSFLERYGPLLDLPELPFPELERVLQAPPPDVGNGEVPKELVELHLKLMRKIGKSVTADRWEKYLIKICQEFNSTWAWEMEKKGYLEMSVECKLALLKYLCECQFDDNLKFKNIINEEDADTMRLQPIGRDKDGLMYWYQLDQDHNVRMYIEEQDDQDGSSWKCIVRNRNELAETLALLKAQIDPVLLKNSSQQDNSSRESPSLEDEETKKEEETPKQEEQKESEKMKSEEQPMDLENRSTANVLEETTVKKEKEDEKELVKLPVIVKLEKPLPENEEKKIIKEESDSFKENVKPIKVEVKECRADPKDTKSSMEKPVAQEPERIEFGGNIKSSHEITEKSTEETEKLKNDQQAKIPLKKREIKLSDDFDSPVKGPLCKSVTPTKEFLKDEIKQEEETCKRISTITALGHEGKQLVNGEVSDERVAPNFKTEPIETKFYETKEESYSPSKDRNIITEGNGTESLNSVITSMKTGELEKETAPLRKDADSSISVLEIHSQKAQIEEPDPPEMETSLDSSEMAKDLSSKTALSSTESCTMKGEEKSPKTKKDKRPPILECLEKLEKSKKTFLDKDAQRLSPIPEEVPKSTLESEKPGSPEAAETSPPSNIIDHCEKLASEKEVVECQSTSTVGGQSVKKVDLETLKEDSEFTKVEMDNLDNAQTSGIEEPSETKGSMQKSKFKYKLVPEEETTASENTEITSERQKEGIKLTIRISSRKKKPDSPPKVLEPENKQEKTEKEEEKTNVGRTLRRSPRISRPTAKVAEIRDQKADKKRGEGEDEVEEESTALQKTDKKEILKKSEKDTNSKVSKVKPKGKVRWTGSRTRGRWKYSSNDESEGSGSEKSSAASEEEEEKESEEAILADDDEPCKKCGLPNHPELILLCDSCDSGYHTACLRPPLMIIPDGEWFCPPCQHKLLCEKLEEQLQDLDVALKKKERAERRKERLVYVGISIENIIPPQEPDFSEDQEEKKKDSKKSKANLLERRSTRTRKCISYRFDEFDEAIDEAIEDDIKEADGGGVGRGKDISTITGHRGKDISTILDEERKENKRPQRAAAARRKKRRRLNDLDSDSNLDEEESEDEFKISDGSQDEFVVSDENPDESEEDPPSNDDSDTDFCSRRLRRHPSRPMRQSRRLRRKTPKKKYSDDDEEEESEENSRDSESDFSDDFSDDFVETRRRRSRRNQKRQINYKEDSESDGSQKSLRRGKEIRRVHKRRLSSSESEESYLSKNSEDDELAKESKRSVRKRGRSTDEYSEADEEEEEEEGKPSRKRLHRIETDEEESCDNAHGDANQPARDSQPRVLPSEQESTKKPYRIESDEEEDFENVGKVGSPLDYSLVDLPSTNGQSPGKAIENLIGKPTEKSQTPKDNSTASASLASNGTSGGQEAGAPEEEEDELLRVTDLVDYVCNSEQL
Chain of UniProt Q15349 (Q15349 whole entry, looked up): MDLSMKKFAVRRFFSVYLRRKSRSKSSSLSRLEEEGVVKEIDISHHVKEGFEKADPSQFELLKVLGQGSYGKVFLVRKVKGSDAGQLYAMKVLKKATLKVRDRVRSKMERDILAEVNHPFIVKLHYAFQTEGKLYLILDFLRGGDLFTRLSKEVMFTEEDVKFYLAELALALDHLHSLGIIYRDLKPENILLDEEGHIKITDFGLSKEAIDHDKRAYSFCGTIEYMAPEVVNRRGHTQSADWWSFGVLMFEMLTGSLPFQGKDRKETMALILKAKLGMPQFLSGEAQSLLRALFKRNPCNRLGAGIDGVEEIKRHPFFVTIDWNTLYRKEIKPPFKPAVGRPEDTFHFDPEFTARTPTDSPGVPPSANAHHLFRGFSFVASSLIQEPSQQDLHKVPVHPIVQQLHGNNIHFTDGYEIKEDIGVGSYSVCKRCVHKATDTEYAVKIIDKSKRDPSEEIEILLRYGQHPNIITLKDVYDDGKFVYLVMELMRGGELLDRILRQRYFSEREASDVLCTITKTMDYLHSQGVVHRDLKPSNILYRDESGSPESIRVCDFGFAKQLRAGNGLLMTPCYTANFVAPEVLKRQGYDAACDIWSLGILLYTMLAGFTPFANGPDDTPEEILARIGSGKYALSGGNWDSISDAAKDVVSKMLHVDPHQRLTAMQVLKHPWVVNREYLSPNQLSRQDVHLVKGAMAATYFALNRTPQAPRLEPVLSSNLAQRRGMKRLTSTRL

For RRP12 (UniProt Q5JTH9), the log2 fold change was 0.036 in experiment [1]; -0.012 in experiment [2]; 0.094 in experiment [3]; -0.043 in experiment [4]; 0.371 with Nexturastat A; -0.087 with vemurafenib. The log2 fold change was -0.012 in experiment [5]; 0.074 in experiment [6]; 0.209 with givinostat; -0.018 with barasertib; 0.246 in experiment [7]; 0 in the experiment with volasertib. For the same target, the log2 fold change in experiment [8] is 0.029; with epoxomicin it was 0.054; in experiment [9], -0.036; in experiment [10] it was -0.057; in experiment [11], -0.046; with rosiglitazone, 0.026. Further, the log2 fold change in experiment [12] is 0.066; in experiment [13], 0.161.
As to RIPK1 (UniProt Q13546), the log2 fold change was 0.101 in experiment [1]; -0.043 in experiment [2]; -0.002 in experiment [3]; -0.178 in experiment [4]; 0.109 with Nexturastat A; 0.054 in the experiment with vemurafenib. The log2 fold change in experiment [5] was 0.135; in experiment [6] it was 0.092; with givinostat, 0.094; with barasertib, 0.085; in experiment [7], -0.069; with volasertib it was -0.478 (active). The log2 fold change is 0.12 in experiment [8]; -0.01 with epoxomicin; -0.046 in [9]; 0.041 in experiment [10]; 0.08 in experiment [11]; 0.111 in the experiment with rosiglitazone. Moreover, the log2 fold change was 0.022 in experiment [12] and -0.099 in [13].
Turning to RPS6KA2 isoform 2 (UniProt Q15349), the log2 fold change in experiment [1] was -0.087; in experiment [2] it was -0.229; in experiment [3], 0.159; in [4], 0.011; with Nexturastat A, 0.009; with vemurafenib, 0.037. Further, the log2 fold change in experiment [5] was 0.026; in [6], 0.023; in the experiment with givinostat, -0.148; with barasertib, 0.064; in experiment [7] it was -0.136; with volasertib, -0.179. For the same target, the log2 fold change is 0.034 in experiment [8]; 0.041 with epoxomicin; 0.133 in [9]; -0.126 in experiment [10]; 0.025 in experiment [11]; 0.072 with rosiglitazone. The values for the log2 fold change in experiment [12] and in [13] were -0.038 and -0.313, respectively.
For RSF1 (UniProt Q96T23), the log2 fold change in experiment [1] is 0.111; in experiment [2], -0.112; in [3], -0.015; in [4] it was 0.217; in the experiment with Nexturastat A, -0.091; with vemurafenib, 0.119. Moreover, the log2 fold change in experiment [5] was 0.052; in experiment [6], 0.029; with givinostat, 0.084; with barasertib it was 0.095; in experiment [7], -0.138; with volasertib it was -0.358. The log2 fold change in experiment [8] is 0.012; in the experiment with epoxomicin, 0.165; in [9], -0.097; in experiment [10] it was -0.098; in experiment [11], 0.141; with rosiglitazone it was 0.006. Besides, the log2 fold change in [12] was -0.008; in experiment [13], -0.109.
